Where “and” joins values, the source holds several entries; their conditions need not be identical. Identical values can stand only once. Among all 5,500 compounds or so, about 2,000 (36%) were called active. Not shown: some 18% with an inconclusive outcome. Rule as the data show it: active = normalized growth mostly below about 0.91 (no sharp cut-off); inconclusive = no clear call, values can overlap the other calls; inactive = mostly above about 0.92. The list shows a part of the results.
Experiment: chemical genetic growth profiling, strain panel (AID 1159580);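 also: tested at 20 µM; growth read once vehicle control cultures reached saturation at 30 °C; 1 = growth at the plate median or of vehicle wells; lower values mean less growth of the strain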
Settings: S. cerevisiae deletion strains, growth OD

Measured: normalized growth

CCCCNc1cc(C(=O)O)cc(S(N)(=O)=O)c1Oc1ccccc1
inactive: locus YAL013W, strain DEP1, hits give low values 0.964 | locus YAL021C, strain ccr4, hits give low values 1.03 | locus YAL026C, strain drs2, hits give low values 1.01 | locus YAL030W, strain snc1, hits give low values 1.01 | locus YAL040C, strain CLN3, hits give low values 0.946 | locus YBL061C, strain skt5, hits give low values 0.992 | locus YBR009C, strain hhf1, hits give low values 0.997 | locus YBR021W, strain FUR4, hits give low values 0.985 | locus YBR023C, strain chs3, hits give low values 0.999 | locus YBR171W, strain sec66, hits give low values 0.998 | locus YBR229C, strain ROT2, hits give low values 0.987 | locus YBR231C, strain swc5, hits give low values 0.99 | locus YBR279W, strain paf1, hits give low values 1.01 | locus YCL011C, strain gbp2, hits give low values 1 | locus YCL016C, strain dcc1, hits give low values 0.993 | locus YCL029C, strain bik1, hits give low values 0.981 | locus YCL069W, strain vba3, hits give low values 1.01 | locus YCR088W, strain abp1, hits give low values 1.01 | locus YDL005C, strain med2, hits give low values 0.999 | locus YDL035C, strain GPR1, hits give low values 0.996 | locus YDL040C, strain nat1, hits give low values 0.999 | locus YDL074C, strain BRE1, hits give low values 1.03 | locus YDL101C, strain DUN1, hits give low values 0.992 | locus YDL134C, strain PPH21, hits give low values 0.965 | locus YDL185W, strain tfp1, hits give low values 0.98 | locus YDL192W, strain arf1, hits give low values 0.991 | locus YDR001C, strain nth1, hits give low values 1.01 | locus YDR069C, strain doa4, hits give low values 1.01 | locus YDR101C, strain arx1, hits give low values 0.992 | locus YDR137W, strain rgp1, hits give low values 1.01 | locus YDR150W, strain NUM1, hits give low values 0.975 | locus YDR159W, strain sac3, hits give low values 0.943 | locus YDR162C, strain NBP2, hits give low values 0.982 | locus YDR195W, strain ref2 0.983 | locus YDR297W, strain sur2, hits give low values 0.997 | locus YDR318W, strain mcm21, hits give low values 0.989 | locus YDR334W, strain swr1, hits give low values 1.02 | locus YDR335W, strain msn5, hits give low values 1.01 | locus YDR363W, strain ESC2, hits give low values 0.992 | locus YDR388W, hits give low values 0.975 | locus YDR392W, strain spt3, hits give low values 0.906 | locus YDR502C, strain sam2, hits give low values 1.01 | locus YEL003W, strain gim4, hits give low values 1.01 | locus YEL037C, strain rad23, hits give low values 1 | locus YEL061C, strain CIN8 (second series), hits give low values 1.03 | locus YEL061C, strain CIN8, hits give low values 0.994 | locus YER002W, strain NOP16, hits give low values 0.986 | locus YER015W, strain faa2, hits give low values 1.01 | locus YER016W, strain bim1, hits give low values 0.987 | locus YER110C, hits give low values 0.978 | locus YER111C, strain swi4, hits give low values 0.998 | locus YER155C, strain BEM2 (second series), hits give low values 0.974 | locus YER155C, strain BEM2, hits give low values 0.989 | locus YER167W, strain BCK2, hits give low values 0.98 | locus YFR010W, strain ubp6, hits give low values 1.01 | locus YGL078C, strain dbp3, hits give low values 0.97 | locus YGL086W, strain mad1, hits give low values 0.998 | locus YGL167C, strain pmr1, hits give low values 1 | locus YGL173C, strain kem1, hits give low values 0.983 | locus YGL227W, strain vid30, hits give low values 0.992 | locus YGL240W, strain doc1, hits give low values 0.996 | locus YGL248W, strain PDE1, hits give low values 1 | locus YGL253W, strain hxk2, hits give low values 1.04 | locus YGR078C, strain PAC10, hits give low values 0.98 | locus YGR135W, strain pre9, hits give low values 0.957 | locus YGR252W, strain gcn5, hits give low values 0.956 | locus YHR013C, strain ard1, hits give low values 0.972 | locus YHR027C, strain rpn1, hits give low values 1.01 | locus YHR030C, strain SLT2, hits give low values 0.983 and 1.03 | locus YHR079C, strain IRE1 (second series), hits give low values 0.99 | locus YHR079C, strain IRE1, hits give low values 1.07 | locus YHR094C, strain hxt1, hits give low values 0.97 | locus YHR129C, strain ARP1, hits give low values 0.99 | locus YHR142W, strain chs7, hits give low values 1.03 | locus YHR200W, strain rpn10, hits give low values 0.984 | locus YIL066C, strain RNR3, hits give low values 0.997 | locus YIL073C, strain SPO22, hits give low values 0.937 | locus YIL125W, strain kgd1, hits give low values 0.973 | locus YIR030C, strain dcg1, hits give low values 0.981 | locus YJL092W, strain hpr5, hits give low values 1.01 | locus YJL095W, strain BCK1 (second series), hits give low values 0.999 | locus YJL095W, strain BCK1, hits give low values 1.03 and 1.02 | locus YJL115W, strain asf1, hits give low values 1 | locus YJL129C, strain trk1, hits give low values 1.01 | locus YJL134W, strain LCB3, hits give low values 0.993 | locus YJL154C, strain vps35, hits give low values 1 | locus YJL164C, strain tpk1, hits give low values 1.01 | locus YJL166W, strain qcr8, hits give low values 1.01 | locus YJL168C, strain set2, hits give low values 0.982 | locus YJL187C, strain SWE1 (second series), hits give low values 1.01 | locus YJR043C, strain POL32, hits give low values 1 | locus YJR066W, strain TOR1, hits give low values 0.966 | locus YJR075W, strain HOC1, hits give low values 0.971

Reference: PubChem BioAssay AID1159580 (chemical genetic matrix, 2015)
